MARV entry inh: Marburg virus entry inhibition; Marburg virus pseudotyped entry inhibition, cell reporter; Potency, µM (highest dose often 37.8 µM), without a hit: top-dose activity change, negative = inhibition, actives largely listed as inhibitors; 300,000 compounds, 1.8% hits; AID 540276; calls by dose curve; tested in HEK293 cells; note: potency is the fitted concentration of half-maximal effect; % is set by controls: 0 for no effect and ±100 for the full control effect
Shiga inhibitor: Shiga toxin inhibition; Vero cells, Shiga toxin protein synthesis inhibition reporter; 290,000 compounds, 9.2% hits; AID 2315; inhibition, % at 38.7 µM; in the data active = inhibition mostly above about 28%, no sharp cut-off; inactive = mostly below about 43%; note: 0% is about no effect
LASV entry inh: blocks Lassa virus binding to or entry into cells; Lassa virus pseudotype entry inhibition, cell reporter; Potency, µM (top dose mostly 37.9 µM), without a hit: at the highest dose activity change, negative = inhibition, hits mostly inhibitors; 300,000 compounds, 1.2% hits; calls by dose curve; tested in HEK293 cells; note: potency is the fitted concentration of half-maximal effect; % is set by controls: 0 for no effect and ±100 for the full control effect; nearly all actives have a fitted effect of over 50% in size
CHX counter: affects cycloheximide protein synthesis inhibition readout, counter-screen; cell reporter, cycloheximide protein synthesis inhibition counterscreen; max response, %; 300,000 compounds, 12% hits; AID 2314; in the data active = max response mostly above about 13%, no sharp cut-off; inactive = mostly below about 14%; note: read at 38.3 µM for the half of the compounds with a filed dose; 0% is about no effect
* hit, by the source's call; ? = inconclusive; . = no result shown; [ ] = dose if it differs, or a comment. This is a sample that favours compounds with a hit; in the whole collection about 12% have one here.

SMILES	MARV entry inh	Shiga inhibitor	LASV entry inh	CHX counter
COc1ccccc1NC(=O)C1CCCN(c2cnccn2)C1 (stereo unspecified)	.	36	.	-1
O=C(/C=C/c1ccco1)Nc1ccccc1C(=O)O	?	99	?	36
COc1ccccc1-c1ccc(=O)n(CC(=O)NCc2cccs2)n1	?	40*	?	26
O=C1CCCC/C1=C/Nc1cccc(C(F)(F)F)c1	1%	50*	0%	48*
COc1ccc(C)cc1NC(=O)CSc1nc(=O)n(Cc2cccnc2)c2c1CCC2	.	.	-1%[46.1 µM]	.
C/C(=N\NC(=O)Nc1ccccc1)c1ccc2ccccc2c1	-7%	-13	?	2
Cc1ccc(C(=O)OCc2cc(=O)n3nc(CC(C)C)sc3n2)cc1	.	.	22%[46.1 µM]	.
CC(C)COc1ccc(/C(O)=C2/C(=O)C(=O)N(CCN(C)C)C2c2ccncc2)cc1 (stereo unspecified)	0%	-5	-2%	-1
Cc1cc(C)cc(CC2CC(=O)N(c3nc(C)cc(C)n3)C2=O)c1 (stereo unspecified)	0%	51*	-10%	27*
Oc1ccc(Nc2nc3ccccc3nc2Nc2ccc(O)cc2)cc1	?	40	?	14*
COc1cccc(C(=O)/C=C/c2ccc(N3CCCCC3)c([N+](=O)[O-])c2)c1	7%	60*	-5%	29*
Cc1cc(C(=O)O)cc(Br)c1N	-16%[46.1 µM]	6	-3%	12
Cc1ccc(NC(=S)N2CCN(c3ccccn3)CC2)c(C)c1	.	0	.	4
CCOC(=O)c1cccc(NC(=O)c2ccc3c(c2)OCO3)c1	-1%	33*	?	21*
Cc1ccc(NC(=O)C(SCC(=O)O)c2ccccc2)cc1C (stereo unspecified)	-3%	13	7%	-2
CC(C)CCNC(=O)C1(O)c2ccccc2NC(=O)N1c1ccc(Cl)cc1 (stereo unspecified)	-4%[46.1 µM]	6	-5%[46.1 µM]	10*
O=C(Nc1nc(-c2cccs2)cs1)c1ccc(Cl)cc1	?	41	?	29
O=C(Nc1nc2c(Br)cccc2s1)C1CC1	.	11	.	18*
Cn1cccc1/C=C1\CCC/C(=C\c2cccn2C)C1=O	?	109*	2%	52*
CCOc1ccc(C2=NC(c3cccs3)=Nc3ccc(CC)cc3N2)cc1OCC	?	.	-28%[46.1 µM]	.
CC(=O)Oc1ccc(C(=O)[C@H]2[C@H]3C(=O)N(c4ccc5ccccc5c4)C(=O)[C@H]3[C@@H]3C=CC=NN32)cc1	1%	41	17%	37*
NC(=Nc1nc(-c2ccccn2)cc2ccccc12)c1ccccn1	?	.	0.56µM*	.
COc1ccc(/C(O)=C2\C(=O)C(=O)N(CCN3CCOCC3)[C@H]2c2ccccn2)cc1	2%[46.1 µM]	.	.	.
Cc1ccc(/C=N/N2CCN(Cc3ccccc3)CC2)s1	14%	70*	8%	51*
C/C(=N/NC(=O)Nc1ccccc1)c1ccc(C)cc1	?	29*	?	-3
SMILES	MARV entry inh	Shiga inhibitor	LASV entry inh	CHX counter
C/C(=N/OC(=O)c1ccccc1)c1oc(C)nc1C	?	64*	6%	51*
O=C(NCCOc1ccc(Cl)cc1)C(=O)NCC1CCCO1 (stereo unspecified)	16%[46.1 µM]	-11	.	1
Cc1cc(C)cc(NC(=S)Nc2cccc3cnccc23)c1	-29%[46.1 µM]	-17	12%[46.1 µM]	6
O=C(NCc1ccccc1Cl)C(=O)c1c[nH]c2ccccc12	.	71*	.	29*
COc1ccc(/C=C2\Sc3ccc(C(=O)NCC4CCCO4)cc3N(C)C2=O)cc1 (stereo unspecified)	?	11	?	12*
CC(=O)Nc1nc(COc2ccccc2)cs1	4%	64*	0%	44*
Cc1ccc(-n2c3c(c(=O)[nH]c2=O)C(NC(=O)c2ccccc2F)(C(F)(F)F)C(=O)N3)cc1C (stereo unspecified)	-7%[46.1 µM]	.	10%[46.1 µM]	.
Oc1cccc(C2c3[nH]c4ccccc4c3CCN2Cc2ccc3c(c2)CCO3)c1 (stereo unspecified)	3.2µM*	-21	?	-3
C(=Nc1ccc(N2CCOCC2)cc1)c1c[nH]c2ccccc12	?	89*	?	42*
CC1CN(C=O)CC(C)N1CCN1C(C)CN(C=O)CC1C (stereo unspecified)	17%	.	?	.
CCOc1cc(/C=C2\SC(=S)N(Nc3ccccc3)C2=O)ccc1O	-26%	62*	26%	55*
CC(C)N(CCCNC(=O)c1ccc(CS(=O)(=O)c2c(Cl)cccc2Cl)o1)Cc1ccccc1	.	-4	.	12
CN1CCN(c2ccc(NC(=O)c3ccc(C#N)cc3F)cc2Cl)CC1	?	18	26%[46.1 µM]	22
O=C(/C=C/c1cc2ccccc2o1)c1ccccc1O	17%[46.1 µM]	78*	30%	41*
COc1cccc(-n2c(-c3cccc(F)c3)nc3c(cnn3-c3ccc(C)cc3)c2=O)c1	?	.	-2%[46.1 µM]	.
Fc1ccc(C(CCNCc2cccs2)c2ccco2)cc1 (stereo unspecified)	7.9µM*	-10	-1%	-1
COC(=O)c1ccccc1NC(=O)Nc1cc(C(C)(C)C)on1	-27%	34	?	40*
CC(=O)Nc1ccc2c(c1)nc1n2CCN(C2CCCCC2)C1	?	47	-2%	29*
Cc1ccccc1Nc1nc(N)nc(CSc2nc3ccccc3s2)n1	-2%	9	?	10
O=S1(=O)C=CCN1C1CCCC1	.	.	7%[46.1 µM]	.
COC(=O)c1cn(NC(=O)c2ccccc2[N+](=O)[O-])c(=O)c2ccccc12	?	-2	7%	-4
O=C(CCl)NN1C(=O)NC(c2ccccc2)(c2ccccc2)C1=O	?	19	?	-5
CC(=O)Nc1ccc(NC(=O)/C(Cl)=C/c2ccccc2)cc1	?	157*	1%	47*
O=C(CSc1nnc(-c2ccccc2O)o1)Oc1ccc(OCc2ccccc2)cc1	-19%	101*	?	31*
COc1ccc(CC(=O)Nc2nnc(C(C)(C)C)s2)cc1OC	?	-4	?	-3
SMILES	MARV entry inh	Shiga inhibitor	LASV entry inh	CHX counter
C/C(=N\Nc1cc(C)nc(-c2ccccc2O)n1)c1ccccc1	-26%[46.1 µM]	151	10%[46.1 µM]	31*
O=C(O)CCC(=O)N1CC=C(c2ccccc2)CC1	-13%	79*	-1%	50*
COc1cc(O)oc1C=Nc1ccc(Cl)cc1Cl	18%	35*	-2%	28*
Cc1cc(C(=O)Cn2nc(C(=O)O)c3ccccc3c2=O)c(C)n1-c1ccc(OC(F)F)cc1	.	19	.	4
CC1(C)OC2OC(COC(=O)c3ccccc3)C3OC(C)(C)OC3C2O1 (stereo unspecified)	-15%	2	23%	31*
Cn1cccc1C(=O)C(=O)Nc1ccc(Cl)cc1	?	81*	?	52*
O=C(NCCc1ccncc1)Nc1ccccc1	?	12	13%	1
CC(=O)Nc1ccc(C(=O)N/C(=C/c2ccccc2)C(=O)Nc2cccc(C(=O)O)c2)cc1	2%[46.1 µM]	1	9%[46.1 µM]	-3
Cc1ccc(NC(=O)CSc2n[nH]c(-c3ccco3)n2)cc1	-8%	45	2%	28*
Cc1cc(C(=O)CS(=O)(=O)c2ccccc2)cc(C)c1OC(=O)N(C)C	?	62*	-19%[46.1 µM]	25*
CN(C)S(=O)(=O)c1cccc(NC(=O)c2cc3ccccc3o2)c1	?	54	1%	57*
Cc1cc(=O)oc2cc(NC(=O)C(CCCN=C(N)N)NC(=O)OCc3ccccc3)ccc12 (stereo unspecified)	.	-10	.	6
N/C(CSc1ccccn1)=N\OCc1c(Cl)cccc1Cl	?	45*	-20%[46.1 µM]	18
Cc1ccc(S(=O)(=O)N(C)CC(=O)O/N=C(\N)c2ccccn2)cc1	-5%	-13	6%	-2
CSCCC(=O)N1CCCC(N2CCN(c3cccc(C(F)(F)F)c3)CC2)C1 (stereo unspecified)	.	-2	.	-3

High-throughput results from PubChem.
